# This is a sample that favours compounds with a hit; in the whole collection about 0.87% have one here.
# TDP1 inh: inhibitors of human tyrosyl-DNA phosphodiesterase TDP1; Q9NUW8; hit rate 0.28% among 350,000; AID 485290; Potency, µM (top dose mostly 130 µM), without a hit: at the highest dose activity change, negative = inhibition, hits mostly inhibitors; recombinant TDP1, AlphaScreen DNA substrate cleavage; further: nearly all actives have a fitted effect of over 40% in size
# Target sequence (Q9NUW8 whole entry, looked up): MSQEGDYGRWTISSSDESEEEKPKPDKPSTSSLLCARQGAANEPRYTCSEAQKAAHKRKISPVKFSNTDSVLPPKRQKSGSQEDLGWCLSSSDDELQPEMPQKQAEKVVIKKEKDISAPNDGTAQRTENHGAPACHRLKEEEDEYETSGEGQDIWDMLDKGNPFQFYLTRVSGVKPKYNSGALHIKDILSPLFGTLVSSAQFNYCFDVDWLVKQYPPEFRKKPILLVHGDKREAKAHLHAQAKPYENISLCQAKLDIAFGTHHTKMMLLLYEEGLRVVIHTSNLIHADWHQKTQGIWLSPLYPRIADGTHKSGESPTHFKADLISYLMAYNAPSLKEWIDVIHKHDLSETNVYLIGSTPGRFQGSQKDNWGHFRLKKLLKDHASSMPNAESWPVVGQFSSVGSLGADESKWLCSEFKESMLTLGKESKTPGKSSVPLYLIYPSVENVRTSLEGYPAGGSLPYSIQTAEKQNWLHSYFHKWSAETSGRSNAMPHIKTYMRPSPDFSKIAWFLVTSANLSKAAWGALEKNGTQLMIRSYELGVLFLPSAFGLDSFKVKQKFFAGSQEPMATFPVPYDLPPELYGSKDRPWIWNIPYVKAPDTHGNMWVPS
#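 Enzyme-compound mixtures sat 15 min at room temperature, followed by a 5 min reaction with 15 nM final substrate and 10 min with AlphaScreen beads. Recombinant human Tdp1 was used at 1 nM final.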
# APEX1 inh: APE1 (human) endonuclease inhibition; recombinant APE1, TAMRA/BHQ-2 abasic DNA cleavage fluorescence; Potency, µM (top dose mostly 65.8 µM), inactives show at the top dose activity change, negative = inhibition, usual class: inhibitors; hit rate 0.35% among 350,000; AID 2517;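 further: plate controls were vehicle for no effect and reference inhibitor for full effect; nearly all actives have a fitted effect of over 55% in size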
#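 Compound pre-exposure to 0.75 nM APE1, 15 min at ambient temperature. Reaction initiated with 50 nM TAMRA/BHQ-2 THF substrate, read immediately in kinetic mode, 525 nm excitation, 598 nm emission.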
# RECQ1 inh: blocks DNA unwinding by human RECQ1 | RECQ1 DNA unwinding, red fluorescence kinetic read | hit rate 0.54% among 240,000 | P46063 | Potency, µM (series often up to 57.3 µM), for inactives: at the top dose activity, negative = inhibition, most hits filed as inhibitors | AID 2549;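 further: plate controls were vehicle for no effect and no enzyme for full effect; nearly all actives have a fitted effect of over 30% in size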
#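 50 nM RECQ1T1 preincubated 15 min with compound in Tris pH 8.0 buffer with MgCl2, DTT, Tween-20 and 2.5 ug/ml poly(dI-dC); started with 200 nM TAMRA/BHQ-2 forked duplex and 2 mM ATP. Unwinding read as fluorescence (525/598 nm), two reads 2 h apart.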
# BLM helicase inh: Bloom syndrome helicase (human) inhibition; AID 2528; hit rate 0.2% among 350,000; Potency, µM (doses to about 56.1 µM), for inactives: at the top dose activity change, negative = inhibition, hits mostly inhibitors; recombinant BLM DNA unwinding, fluorescence dequenching;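 further: plate controls were vehicle for no effect and no enzyme for full effect; nearly all actives have a fitted effect of over 35% in size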
# KAT2A inh: GCN5L2 (KAT2A) acetyltransferase inhibition. Potency, µM (series often up to 58.9 µM), inactives show top-dose activity change, negative = inhibition, actives largely listed as inhibitors. GCN5L2 HAT assay, ThioGlo1 CoA-SH fluorescence. hit rate 0.21% among 390,000. Q92830
#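 GCN5L2 (20 nM) in 50mM HEPES pH 7.5, 0.1mM EDTA, 0.01% Tween-20 preincubated 15 min with compounds at room temperature. Reaction started with H3(1-25) 75uM, acetyl-CoA 70uM, ThioGlo1 50uM; CoA-thiol fluorescence (Ex340/Em540) read at 0 and 20 min.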
# * = called active by the depositor; i = inactive; ? = inconclusive; . = no result shown; ! = not active in a repeat; [ ] = dose if it differs, or a comment. The call rests on the fitted dose curve; in most records, active means well fitted curve in the direction sought with a large enough effect; inconclusive means small, poorly fitted or top-dose-only effect, or another doubt; inactive means no such curve, though single readings can be large; an effect the other way counts as inactive or inconclusive. Unless noted, on the % scale 0 is the no-effect control and ±100 the full control effect; potency means the concentration at half of the fitted maximal effect.
SMILES,TDP1 inh,APEX1 inh,RECQ1 inh,BLM helicase inh,KAT2A inh
O=C(Cc1cc(=O)oc2cc(O)ccc12)NCC1CCC(C(=O)O)CC1 (configuration not stated),5.9%,17.0%,-5.9%,-0.1%,28.2µM*
COC(=O)C1=C(C)N(Cc2ccccc2)C2=C3C(=O)OCCC3[C@@](O)(C(=O)OC)C(=O)N2C1c1ccccc1 (some centres not stated),11.1%[21 µM],29.0%[12.4 µM],10.8%[11.5 µM],3.4%[12.4 µM],.
O=C1CC(c2ccccc2)CC2=C1C1(CCCCC1)N=C(Nc1nc3ccccc3o1)N2 (configuration not stated),0.5%,.,.,.,.
O=C(Cc1cccc2ccccc12)NN1C(=O)CSC1=S,2.6%,-0.7%,-15.6%,-0.6%,-2.0%
C/C(N)=C(/C#N)C(=O)CN1C(=O)NC(Cc2c[nH]c3ccccc23)C1=O (configuration not stated),.,15µM*,.,-17.5%,3.4%
COC(=O)[C@H](COC(C)(C)C)NC(=O)O[C@@H]1Cc2cc(OC)ccc2O[C@H]1c1cccc(OC)c1,10.6%,17.1%,-9.1%,3.6%,.
COc1ccc(-c2nnc(NC(=O)c3ccco3)s2)cc1,39.8µM*,-8.0%,.,-17.6%,-5.3%
COc1ccc(OC)c(C2CC(=O)N3CN(c4ccccc4F)CSC3=C2C#N)c1 (configuration not stated),10.5%,?,13.7%,7.0%,8.91µM*
COC(=O)C/C=C\[C@@H](C)[C@@H](/C=N\O[C@@H](C)c1cc(-c2c(C)cc(C)cc2C)no1)OC,-4.8%[21 µM],32.5%[12.4 µM],-8.7%[11.5 µM],2.1%[12.4 µM],.
Cc1ccc(S(=O)(=O)N2CCCc3cc(NC(=O)c4c(F)cccc4F)ccc32)cc1,0.8%,-16.6%,.,-10.9%,?
CCCc1cc(F)c(S(=O)(=O)N2CCN(S(=O)(=O)c3ccc4c(c3)OCCO4)CC2)cc1F,-0.5%,.,.,.,.
Cc1[nH][nH]c(=O)c1C(c1ccc(-c2cccc(C(=O)O)c2)o1)c1c(C)[nH][nH]c1=O,8.91µM*,17.8µM*,?,-1.4%,0.0%
COc1ccc(NC(=O)COC(=O)c2ccc(C)c(S(=O)(=O)N3CCCCC3)c2)cc1,39.8µM*,-41.1%,.,.,-4.6%
Cc1cccc(Nc2nc(C#N)nc(NC3CCCC3)n2)c1,-5.3%,.,.,.,.
NC(=O)COC(=O)c1ccc(Cl)c(S(=O)(=O)N2CCCCCC2)c1,4.6%,-2.3%,-16.6%,-1.9%,-10.8%
COc1ccc(C2Nc3ccccc3C(=O)N2Cc2cccc(Cl)c2)cc1COc1ccc(NC(C)=O)cc1 (configuration not stated),1.1%,.,.,.,.
O=C1CCc2cc(S(=O)(=O)Nc3ccc(Cl)c(Cl)c3)c(F)cc2N1,0.8%,.,.,.,.
COCCN(CC(=O)Nc1cccc(C)c1C)C(=O)c1cc2c(s1)CCC2,22.4µM*,15µM*,.,.,-7.0%
O=C(NN1C(=O)CSC1=S)C(=O)NN1C(=O)CSC1=S,.,2.24µM*,10µM*,86.5%,-3.5%
COc1ccc(C2Nc3ccccc3C(=O)N2Cc2ccccc2)cc1COc1ccccc1OC (configuration not stated),2.9%,.,.,.,.
CCOC(=O)c1ccccc1NC(=O)Cn1c(=O)n(Cc2ccc(C(=O)NCc3ccc4c(c3)OCO4)cc2)c(=O)c2ccccc21,3.6%,.,.,-5.2%,3.5%
O=C(c1ccccc1)N1CCc2cc(CNS(=O)(=O)c3ccccc3Cl)ccc21,5.4%,.,.,-4.7%,-12.7%
CN1CCOc2ccc(S(=O)(=O)N3CCN(S(=O)(=O)c4c(F)cccc4F)CC3)cc21,0.4%,19.2%,.,.,0.4%
COc1ccc(C(=O)[C@]2(C)C=C(c3ccc(OC)cc3)[C@H](C)C2)cc1,-4.4%,-3.2%,-8.3%,-2.6%,.
CC(=O)N1CCOc2ccc(S(=O)(=O)NCc3ccc(F)cc3)cc21,44.7µM*,?,.,-8.9%,-14.1%
SMILES,TDP1 inh,APEX1 inh,RECQ1 inh,BLM helicase inh,KAT2A inh
COc1ccccc1N1C(=N)S/C(=C\c2ccc(-c3ccccc3C(=O)O)o2)C1=O,11.2µM*,28.2µM*,?,1.6%,-12.0%
Cc1ccc(-c2nc(-c3ccccc3)no2)c(Cl)c1,56.2µM*,18.2%,-11.4%,-12.9%,-7.2%
O=S(=O)(NCc1cccs1)c1cccc2cccnc12,0.0%,-2.2%,-0.8%,-1.3%,3.98µM*
O=c1[nH]c(=O)n([C@@H]2O[C@H](CO)[C@@H](O)[C@H]2O)cc1Br,8.2%[56.1 µM],15.1%,i,2.4%,-10.4%
COc1ccc(OC)c(C2CC(=O)N3CN(c4cccc(Cl)c4C)CSC3=C2C#N)c1 (configuration not stated),5.2%,1.0%,-5.0%,-5.8%,25.1µM*
O=c1/c(=C\c2cc([N+](=O)[O-])cc([N+](=O)[O-])c2O)sc2nc3ccccc3n12,2.6%,35.5µM*,14.1µM*,-5.6%,?
Cc1ccc(C)c(-n2sc3ccc(F)cc3c2=O)c1,-0.1%,17.4%,.,.,3.55µM*
COC(=O)c1ccccc1-c1ccc(/C=c2\sc3nc4cc(Br)cnc4n3c2=O)o1,.,-8.1%,.,.,.
O=C1NCCNC(=O)c2ccccc2OCCOc2ccccc21,-0.6%,-3.6%,3.5%,0.3%,3.5%
COc1ccc(OC)c(NC(=O)C(OC(=O)CNC(=O)c2ccccc2)c2ccccc2)c1 (configuration not stated),0.8%,.,.,.,.
Cc1sc(NC(=O)/C=C/c2ccc3c(c2)OCO3)nc1-c1ccccc1,3.0%,20.5%,-13.9%,-9.0%,?
CNc1cccc(S(=O)(=O)N2CCN(S(=O)(=O)c3ccc4c(c3)OCCO4)CC2)c1,-2.7%,.,.,.,.
FC(F)(F)c1cc(CN2CC[C@@]3(CCCNC3)C2)cc(C(F)(F)F)c1,.,3.4%,-4.6%,1.9%,2.0%
O=C1c2cccc3cccc(c23)N1Cc1cccc(F)c1,79.4µM*,22.4%,.,-6.3%,-6.9%
Cc1ccc(-c2csc3n[nH]c(=S)n23)cc1,-0.9%,-0.8%,-9.8%,-0.7%,25.1µM*
CNC(=O)C(C)N1c2cccc3cccc(c23)S1(=O)=O (configuration not stated),.,-0.5%,.,-3.6%,-2.8%
O=C1[O][Bi][O]c2ccccc21,35.5µM*,.,.,-10.2%,-16.4%
Cn1c(-c2ccccc2)cc(=O)c2ccccc21,-3.4%,-4.8%,i,-0.7%,-29.9%
COC(=O)c1ccc2c(c1O)C(=O)c1ccccc1C2=O,-1.1%,-6.4%,-7.0%,-5.0%,0.9%
Oc1ccc(N=Cc2ccc(O)c(O)c2)cc1,0.0%,6.9%,i,28.2µM*,-10.7%
O=C(O)c1ccc2c(c1)C(=O)/C(=C\c1ccco1)C2=O,7.08µM*,7.94µM*,?,139.5%,-18.7%

# Bioassay records from PubChem.
